High-throughput results (PubChem BioAssay)
Hits are enriched below; roughly 4.3% of the tested compounds scored in any of these assays.
CHOP inhibitor – CHOP inhibition in unfolded protein response; CHO-K1 CHOP-promoter luciferase, tunicamycin-induced, 15-18 h; AID 2732; actives 3.8% (n = 220,000); inhibition, % at 10 µM;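 active means compounds that reduced the stress-induced luciferase reporter signal by more than about 70% of percent inhibition, limit read from the data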;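 further: 0% = tunicamycin plus vehicle and 100% = wells without tunicamycin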
HIF-2a block – inhibitors of HIF-2a. 786-0 RCC cells HIF-2a reporter, luciferase luminescence, overnight. inhibition, % at 18.8 µM. actives 0.72% (n = 360,000). AID 624352;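 active means inhibition of the luminescence signal of 40% or more relative to plate controls, in a single-dose primary screen at 18.75 µM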
MITF TRPM1 inh – MITF TRPM1 promoter inhibition in SK-MEL-5 cells; inhibition, % at 12.5 µM; SK-MEL-5 TRPM1 promoter luciferase, 24 h; actives 0.83% (n = 330,000);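 active means mean inhibition across replicates of 60% or more, whatever share of single replicates reaches that level; inconclusive means some that reach 60%, reason not given; inactive means mean inhibition across replicates below 60%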
CF NFkB inh – inhibitors of cystic fibrosis induced NF-kB | AID 588850 | inhibition, % at 5 µM | KKLEB NF-kB-GFP reporter, PAF-induced, GFP fluorescence overnight | actives 0.86% (n = 360,000);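 active means at least 50% inhibition at 5 µM, scaled per plate between neutral and stimulator controls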;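 further: PAF is a Pseudomonas aeruginosa culture filtrate used as stimulus; plate controls were PAF-stimulated DMSO wells for no effect and unstimulated DMSO wells for full effect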
Peg3 prom inh-1 – reduces Peg3 promoter-driven luciferase expression in HeLa. HeLa PEG-Prom luciferase reporter, luminescence, overnight. inhibition, % at 20 µM. actives 1.7% (n = 360,000);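 active means inhibition of at least 50% at 20 µM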
KKLEB tox – CF airway cell cytotoxicity counter-screen; activity change (cytotoxicity), % at 5 µM; AID 602141; actives 0.36% (n = 360,000); KKLEB CF airway cells viability, ATPlite luminescence, overnight; active compounds read low; cells stimulated with P. aeruginosa culture filtrate;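 active means corrected activity change at or below -50% at 5 µM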
Peg3 prom inh-2 – Peg3 promoter inhibition confirmation. inhibition, % at 20 µM. actives 84% (n = 1,300). AID 602417. HeLa PEG-Prom luciferase reporter, luminescence, overnight. shares compounds with Peg3 prom inh-1;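 active means at 20 µM dose, 40% or more inhibition averaged across four replicates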
Numbers without * were called inactive; ? = inconclusive; . = no result given.

SMILES | CHOP inhibitor | HIF-2a block | MITF TRPM1 inh | CF NFkB inh | Peg3 prom inh-1 | KKLEB tox | Peg3 prom inh-2
Cc1c(CCC(=O)N[C@@H](C)C(=O)O)c(=O)oc2cc3occ(-c4ccccc4)c3cc12 | . | 26 | -13 | -2 | 6 | -2 | .
Cc1ccc(-c2nn(-c3ccccc3)cc2CSC(=N)N)cc1 | 60 | -26 | 3 | -8 | 101* | -6 | 41*
CCCN(CCC)S(=O)(=O)c1ccc(Cl)c([N+](=O)[O-])c1 | -14 | 34 | 17 | 60* | 94* | -50* | 40
OCC1OC(n2ccc3c(NO)ncnc32)C(O)C1O (stereo not given) | . | -9 | 95* | 86* | 100* | -92* | 98*
COc1cc(/C=N/NC(N)=O)ccc1OC(=O)c1ccc(C)cc1 | 44 | . | . | . | . | . | .
CCN(C(=O)CSc1nc2cc(S(=O)(=O)N(CC)CC)ccc2n1CC)C1CCS(=O)(=O)C1 (stereo not given) | . | 13 | -5 | -9 | -7 | 19 | .
O=C(OCCNc1nc(-c2ccccc2)nc2ccccc12)c1cccnc1 | 23 | 11 | -17 | -7 | 21 | -6 | .
CN(C)S(=O)(=O)c1ccc(-c2csc(N/N=C/c3ccc(O)cc3)n2)cc1 | 18 | 23 | 72* | 82* | 96* | -9 | 98*
O=C(CNCCC1=CCCCC1)Nc1ccc(N2CCCCCC2)cc1 | 5 | 33 | 2 | 15 | 86* | -11 | 99*
CCN(C(=O)CSc1nc2n[nH]c(C)c2c(=N)n1-c1ccc(Cl)c(C)c1)c1cccc(C)c1 | . | 18 | 19 | 27 | 72* | 6 | 49*
O=C(C[n+]1ccc(-c2cc(C(=O)Nc3cccc(C(F)(F)F)c3)c3ccccc3n2)cc1)c1cccc([N+](=O)[O-])c1 | 81* | 17 | -1 | 11 | 89* | -4 | 62*
NN(CCO)C(=S)Nc1ccc(Cl)cc1 | 4 | -12 | 1 | -38 | -10 | 1 | .
CC1(C)CC(NCCN2CCN(C3=CC(=C(C#N)C#N)CC(C)(C)C3)CC2)=CC(=C(C#N)C#N)C1 | 16 | 9 | 0 | 9 | 50* | -9 | 44*
O=C(Nc1ccc([N+](=O)[O-])cc1)/C(=C/c1cccc([N+](=O)[O-])c1)NC(=O)C1CCCCC1 | -10 | -7 | -8 | -41 | 26 | -8 | .
CCOc1ccc2nc(NC(=O)c3ccccn3)sc2c1 | 34 | -17 | 80* | -5 | 104* | -38 | 90*
COC(=O)C1=C(C)N(Cc2ccccc2)C(=NCCc2c[nH]c3ccccc23)N[C@H]1c1cccc(C(F)(F)F)c1 | . | -12 | 28 | 28 | 99* | -29 | 98*
COC(=O)[C@]12CCCCC=C1N(Cc1ccco1)C(=O)[C@H](CC(=O)NCCCN1CCCC1=O)C2 | . | 8 | . | . | . | . | .
COc1ccc2sc3cccc(NCCN(C)C)c3c(=O)c2c1 | . | -100 | . | -13 | 97* | -27 | 66*
Cc1ccc(S(=O)(=O)N2CCCC2CNC(=O)c2ccc(F)c(F)c2)cc1 (stereo not given) | . | 8 | 9 | -8 | 11 | -2 | .
CC(C)(C)c1cc(C(=O)Nc2cccnc2)cc(C(=O)Nc2cccnc2)c1 | . | -16 | 15 | 22 | -1 | -6 | .
Cc1cc2cc(C)c3nnc(SCC(=O)Nc4ccc(S(=O)(=O)N5CCCCC5)cc4)n3c2cc1C | 28 | 23 | -6 | 6 | 69* | -18 | 5
CC(C)CC(NS(=O)(=O)OCC(Cl)(Cl)Cl)c1ccccc1 (stereo not given) | . | 29 | -1 | 14 | 57* | 14 | 45*
CC(=NNC(=S)N1CCN(C2CCCCCC2)CC1)c1ccccn1 | . | -17 | 83* | 6 | 102* | -2 | 99*
Cc1cc(CSc2ccccc2)ccc1NC(=O)c1ccc(Br)cc1 | 96* | 7 | 4 | -11 | 54* | 11 | 23
COc1cc(/C=C2\SC(=Nc3ccccc3OC)NC2=O)ccc1O | . | 16 | 46 | 51* | 64* | -31 | 68*
COc1ccc(-c2csc(NC(=O)C3COc4ccccc4O3)n2)cc1OC (stereo not given) | 46 | -3 | . | 28 | 66* | -16 | 40
